High-throughput results as filed in PubChem.
Shown are actives, neighbours in structure and some others; about 1.7% of the full set was active somewhere.
TLR9-MyD88 block: inhibitors of TLR9-MyD88 association in cells, primary screen, cell-based, CHO, BLA complementation, fluorescence | Toll-like receptor 9 (Homo sapiens) + Myeloid differentiation primary response protein … | CCF4 FRET ratio | inhibition, % at 4.98 µM | 0.21% of 340,000 active | AID 504734, 2011;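 active = inhibition above the mean over all tested compounds plus 3 SD, cut at about 21% in these data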;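 also: 0% = DMSO only wells and 100% = clavulanate BLA inhibitor control wells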
NOD2 RIPK2 PPI: NOD2-RIPK2 binding disruptors in cells, primary screen, fluorescence, CHO cells, BLA complementation | AID 624267, 2012 | Receptor-interacting serine/threonine-protein kinase 2 (Homo sapiens), O43353 | 0.38% of 360,000 active | inhibition, % at 4.98 µM | CCF4 ratio; in the data active = inhibition above about 21%;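 also: 0% = vehicle only and 100% = reference blocker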
TLR4-MyD88 BLA: inhibitors of TLR4-MyD88 association in cells, primary screen, cell-based, HeLa CL3-4, BLA complementation, FRET ratio | HeLa CL3-4 TLR4/MyD88 BLA complementation | inhibition, % at 8.4 µM | 0.18% of 200,000 active | AID 861, 2007; in the data active = inhibition above about 25%;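 also: 0% = vehicle and 100% = reference inhibitor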
ABCB6 inh 2: ABCB6 transporter inhibitors, primary screen, K562-ABCB6 cells, flow cytometry, MLPCN library; ATP-binding cassette sub-family B member 6 (Homo sapiens), Q9NP58; K562-ABCB6 porphyrin accumulation, 1 h; hits give low values; fluorescence ratio to DMSO, % at 10 µM; 0.19% of 360,000 active;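 active = fluorescence ratio to DMSO below 75%, the collection mean minus 3 SD; inconclusive = too few cells collected in the well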;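 also: signal is porphyrin accumulated inside mitochondria; 100% equals median channel fluorescence of DMSO control wells; lower ratio means ABCB6 inhibition with less porphyrin fluorescence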
Target sequence (Q9NP58 whole entry, looked up): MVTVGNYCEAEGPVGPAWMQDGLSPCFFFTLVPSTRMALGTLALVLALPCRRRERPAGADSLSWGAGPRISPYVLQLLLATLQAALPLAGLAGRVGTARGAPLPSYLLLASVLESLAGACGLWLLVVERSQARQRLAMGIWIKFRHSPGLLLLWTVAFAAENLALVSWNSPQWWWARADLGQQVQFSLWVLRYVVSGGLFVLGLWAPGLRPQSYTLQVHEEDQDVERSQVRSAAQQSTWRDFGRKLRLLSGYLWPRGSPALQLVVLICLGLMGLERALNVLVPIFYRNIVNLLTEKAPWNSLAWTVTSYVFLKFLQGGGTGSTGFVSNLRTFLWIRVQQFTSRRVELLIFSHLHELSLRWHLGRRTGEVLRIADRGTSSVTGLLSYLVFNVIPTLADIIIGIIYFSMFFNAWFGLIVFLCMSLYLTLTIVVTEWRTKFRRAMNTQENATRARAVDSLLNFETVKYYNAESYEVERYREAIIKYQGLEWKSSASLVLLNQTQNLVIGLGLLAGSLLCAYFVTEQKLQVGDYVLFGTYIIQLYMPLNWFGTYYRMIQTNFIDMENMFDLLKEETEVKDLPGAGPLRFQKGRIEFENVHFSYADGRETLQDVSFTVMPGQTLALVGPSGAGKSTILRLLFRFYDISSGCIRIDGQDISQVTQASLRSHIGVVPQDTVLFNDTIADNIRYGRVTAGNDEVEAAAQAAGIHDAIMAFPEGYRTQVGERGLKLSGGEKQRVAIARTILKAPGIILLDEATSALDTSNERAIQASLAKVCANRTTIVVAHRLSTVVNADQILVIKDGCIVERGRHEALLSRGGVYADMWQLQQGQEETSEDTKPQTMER
Myeloid diff 2: induction of myeloid progenitor differentiation, primary screen, cell-based, flow cytometry, MLPCN library; ER-HoxA9 myeloid progenitors, lysozyme-GFP differentiation; calls only at 10 µM; 1% of 360,000 active; AID 624256, 2012;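 active = normalized GFP-positive differentiation at or above the plate's own cutoff, the solvent-only control mean plus 3 SD; inconclusive = no clear call, values can overlap the other calls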;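 also: cells exposed to compound for four days before flow analysis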
Myeloid diff CP1: inducers of myeloid progenitor differentiation, confirmation, cell-based, GFP/Mac1 flow cytometry, cherry pick 01. shares compounds with Myeloid diff 2. ER-HoxA9 myeloid progenitors, GFP/Mac1 double-positive flow. calls only. 2% of 2,300 active;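 active = share of green or green-and-red cells above 9 and 9% in run 1 or 4 and 3% in run 2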
GFP autofluor: compound fluorescence in myeloid differentiation counter-screen; shares compounds with Myeloid diff 2; ER-HoxA9 myeloid progenitors, no estrogen, GFP autofluorescence flow cytometry; vehicle wells 0%, positive control 100%; fluorescence response, % (no concentration beside the values); 7.4% of 2,300 active;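 active = over 5% cells positive for green fluorescent reporter, or over 2% positive for both it and APC stain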;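 also: range taken on the double positive population between DMSO and positive control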
Numbers without * were called inactive; i = inactive; ? = inconclusive; nt = no result given; + = active, no number.

SMILES	TLR9-MyD88 block	NOD2 RIPK2 PPI	TLR4-MyD88 BLA	ABCB6 inh 2	Myeloid diff 2	Myeloid diff CP1	GFP autofluor
CCCCn1c(N)c(N(CC(C)C)C(=O)c2ccc(Br)s2)c(=O)[nH]c1=O	-1	-7	nt	100	i	nt	nt
CC1(C(=O)NS(=O)(=O)Cc2ccccc2)CCN1C(=O)Cc1cc(F)ccc1F (centres undefined)	nt	12	nt	104	i	nt	nt
CCN1CCc2c(sc(NC(=S)NC(=O)c3ccco3)c2C(N)=O)C1	nt	-4	nt	106	i	i	3
CCCCN(C(=O)c1ccc([N+](=O)[O-])o1)c1c(N)n(CCCC)c(=O)[nH]c1=O	-9	-5	nt	105	+	i	2
O=C(c1ccc(S(=O)(=O)c2ccccc2Cl)c([N+](=O)[O-])c1)N1CCCCCC1	0	8	-9	98	+	i	0
N#Cc1ccc(-c2ccc(F)cc2)nc1SCC(=O)Nc1sc2c(c1C#N)CCC2	5	-8	5	101	i	i	0
CCn1c(C(=O)N2CCCC(C(=O)NCCc3ccc(C)cc3)C2)cc2sccc21 (centres undefined)	-10	3	-2	98	i	i	0
O=C(Nc1ccccc1)C(Cc1ccccc1)NC(=O)C12CC3CC(CC(C3)C1)C2 (centres undefined)	-3	0	5	88	+	i	0
O=C(C1=C(O)C(=O)N(CCCN2CCOCC2)C1c1ccccn1)c1cc2ccccc2o1 (centres undefined)	-3	-9	-8	94	i	i	1
Cc1cc(=O)[nH]c2ccc(S(=O)(=O)NC3CCCCC3)cc12	2	-7	nt	99	i	nt	nt
CC1(C)CN(CCc2ccccc2)C(=O)[C@H]1CC(=O)Nc1ccccc1	1	4	nt	105	+	i	10*
COc1cccc(-c2cc3nc(NCCN4CCCC4)n(C)c(=O)c3s2)c1	nt	-5	nt	97	i	i	2
S=C(NNc1ccc2ccccc2c1)NC1CCCCC1	5	-4	1	90	i	i	0
CCOC(=O)/C(=C\c1ccccc1)C(=O)c1cc(C(C)=O)c(Nc2ccccc2)s1	-3	2	4	99	?	nt	nt
CCCCCN(C(=O)CCC(=O)OCC(=O)NCc1cccc(OC)c1)c1c(N)n(CCCC)c(=O)[nH]c1=O	-2	-3	nt	96	?	nt	nt
CCc1ccccc1NC(=O)CNCC(=O)Nc1ccccc1CC	-4	-5	nt	129	+	i	0
COCc1cc(Sc2ccc(Br)cc2)nc(-c2ccccc2)n1	9	0	4	93	i	nt	nt
CCN1CCc2c(sc(NC(=O)c3ccc(C(=O)c4ccccc4)cc3)c2C(N)=O)C1	0	-6	nt	103	i	nt	nt
Cc1ccc[n+](Cc2ccc([N+](=O)[O-])cc2)c1	4	-5	-16	103	i	nt	nt
CCOc1ccc(C(=O)NCC(=O)N2CCCC2)cc1	6	6	nt	101	i	nt	nt
COc1cc2c(cc1OC)C(c1cc3ccccc3oc1=O)=NC(C)(C)C2	0	2	11	90	i	i	0
Cc1c2ccccc2nc2c(F)c(NCCO)c(F)c(F)c12	-12	-6	-9	235	+	i	78*
O=C(NCc1ccccc1)C1=C[C@@H](c2csc3ccccc23)C[C@@H](OCc2ccc(CO)cc2)O1	8	-3	-6	91	+	i	0
CC1CCc2c(sc(Nc3nc4c(F)cccc4s3)c2C(N)=O)C1 (centres undefined)	5	-13	-9	92	+	i	6.4*
O=C(N/N=C/c1c[nH]c2ccccc12)c1ccc(Br)cc1	-3	3	nt	96	i	nt	nt
SMILES	TLR9-MyD88 block	NOD2 RIPK2 PPI	TLR4-MyD88 BLA	ABCB6 inh 2	Myeloid diff 2	Myeloid diff CP1	GFP autofluor
CCC(C)Nc1nc(OC(C(F)(F)F)C(F)(F)F)nc(OC(C(F)(F)F)C(F)(F)F)n1 (centres undefined)	2	-6	2	112	+	i	0
CCOc1c(Br)cc(C2CC(=O)Nc3cc(OC)c(OC)cc32)cc1OC (centres undefined)	0	-4	nt	98	i	nt	nt
CCN(CC)c1ccc(C2NC(=O)NC(C)=C2C(=O)Nc2ccccc2)cc1 (centres undefined)	-14	1	3	194	+	i	7.5*
COc1ccc(C2=NC(C)(C)Cc3cc(OC)c(OC)cc32)cc1OC	-5	-3	nt	99	i	nt	nt
COc1ccc2nc(NC(=O)c3ccc([N+](=O)[O-])o3)sc2c1	3	0	nt	103	i	i	1
O=C(COC(=O)COc1ccc2c(c1)CCC2)Nc1ccccc1C(F)(F)F	-9	-3	nt	103	i	nt	nt
COc1ccccc1N1CCN(S(=O)(=O)CC23CCC(CC2=O)C3(C)C)CC1 (centres undefined)	4	8	-9	99	i	i	0
Cc1ccc(C)c(-c2csc(NC(=O)C3=COCCO3)n2)c1	1	-1	nt	104	i	i	0
NNC(=O)c1csc(Cc2c(Cl)sc3ccc(Cl)cc23)n1	-9	-9	nt	99	i	nt	nt
CC(C)(C)c1ccc(C(=O)NNC(=O)CCC(=O)Nc2ccccc2)cc1	-4	-2	nt	92	+	i	0
COC(=O)c1ccc2c(c1)NC(=O)c1ccccc1S2	7	7	nt	91	i	nt	nt
COC(=O)c1cc(NC(=O)CN2CCc3cc4c(cc3C2)OCCCO4)cc(C(=O)OC)c1	-1	-11	nt	101	i	i	0
CCCCN1C[C@H](Cc2ccccc2)[C@@H](CC(=O)Nc2ccccc2)C1=O	6	-1	nt	95	i	i	0
C[C@@]12CCC=C[C@H]1[C@H](c1ccc(F)c(/C=C/c3ccccc3)c1)N(Cc1ccccc1)C2=O	-6	4	nt	99	i	nt	nt
CCS(=O)(=O)N1CCC(C(=O)NCc2ccccc2OC)CC1	-1	5	-7	91	+	i	0
O=C(CS(=O)c1ccc(C(F)(F)F)cc1[N+](=O)[O-])Oc1ccccc1 (centres undefined)	-9	9	13	99	i	nt	nt
CC(=O)N1c2ccccc2NC2=C(C(=O)CCC2)C1c1ccco1 (centres undefined)	-8	-21	-19	98	i	nt	nt
